Screening results as filed in PubChem BioAssay.
Shown are actives, neighbours in structure and some others; about 0.92% of the full set was active somewhere.
RPL19A TOR yeast = RPL19A-GFP expression modulators in yeast, primary screen, cell-based, S. cerevisiae, multiplex flow cytometry, MLPCN | S. cerevisiae RPL19A-GFP strain, 3 h; active compounds read low | percent response vs DMSO, % at 10 µM | 330,000 tested, 0.3% active;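 active means percent response vs DMSO below 50%; inconclusive means fewer than 70 events counted for the yeast strain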;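 further: median channel GFP fluorescence of the barcoded RPL19A-GFP strain; ratio of sample median GFP to plate DMSO average so 100% = DMSO; lower means less RPL19A-GFP as with rapamycin TOR inhibition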
CIT2-GFP yeast = modulators of CIT2-GFP expression in yeast, primary screen, S. cerevisiae, GFP fusion, multiplex flow cytometry, MLPCN library | GFP response vs DMSO, % at 10 µM | 320,000 tested, 0.065% active | S. cerevisiae CIT2-GFP strain, 3 h; 100 means same as DMSO wells;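 active means GFP response relative to DMSO above a set limit, near the screen mean plus 3 SD, cut at about 150% in these data; inconclusive means Fewer than 70 cells measured for a yeast strain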;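 further: ratio of well median GFP fluorescence to mean of DMSO wells on the plate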
AGP1-GFP MLPCN = modulators of AGP1-GFP expression in yeast TOR pathway, primary screen, cell-based, multiplex flow cytometry, S. cerevisiae, MLPCN library | 3 h; GFP as percent of DMSO wells | GFP response vs DMSO, % at 10 µM | 320,000 tested, 0.02% active | AID 2066, 2009;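 active means GFP response relative to DMSO above a set limit, near screen average plus 3 SD, cut at about 150% in these data; inconclusive means fewer than 70 cells counted for the yeast strain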;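 further: median GFP channel fluorescence of the gated AGP1 strain per well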
LAP4-GFP MLPCN = modulators of LAP4-GFP expression in yeast, primary screen, S. cerevisiae, multiplex flow cytometry, MLPCN library | GFP response vs DMSO, % at 10 µM | 3 h; median GFP as percent of DMSO wells | 320,000 tested, 0.34% active;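 active means GFP response vs DMSO above a set limit, about the screen mean plus 3 SD, cut at about 150% in these data; inconclusive means under 70 cell events counted for the yeast strain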
MEP2-GFP yeast = modulators of MEP2-GFP levels in yeast, primary screen, S. cerevisiae, multiplex flow cytometry, MLPCN library; S. cerevisiae MEP2-GFP strain, 3 h; 100% = DMSO control level; GFP response vs DMSO, % at 10 µM; 330,000 tested, 0.51% active;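 active means GFP response versus DMSO above a set limit, roughly screen mean plus 3 SD, cut at about 180% in these data; inconclusive means fewer than 70 cells counted for a yeast strain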;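 further: median GFP fluorescence of the barcode-gated MEP2-GFP cells per well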
* = called active by the depositor; ? = inconclusive; / = no result given; [ ] = remark or other dose.

SMILES | RPL19A TOR yeast | CIT2-GFP yeast | AGP1-GFP MLPCN | LAP4-GFP MLPCN | MEP2-GFP yeast
O=C(OCc1ccccc1)N1CCOCCOCCN(C(=O)OCc2ccccc2)CCOCCOCC1 | 99 | 94 | 95 | 102 | 104
CCN(CC)CCNC(=O)Cn1cnc2sc(C)c(S(=O)(=O)N3CC(C)CC(C)C3)c2c1=O (stereo unspecified) | 100 | 90 | 18 | 96 | 128
O=C(Cc1ccc(Cl)cc1)Nc1ccc(NC(=O)c2ccccc2)cc1 | 101 | 104 | 105 | 99 | 96
Cc1cccc(N2CCN(c3cccc(C)c3)C2c2cccnc2)c1 | 66 | ? | 20 | 108 | 198*[may fluoresce violet]
COc1ccc(NS(=O)(=O)c2ccc(C)c(NC(=O)CN3C(=O)NC4(CCCC4)C3=O)c2)cc1 | 96 | 96 | 93 | 96 | 99
N#Cc1cc2c(=O)n3ccccc3nc2n(CCCN2CCOCC2)c1=O | 47*[may fluoresce violet] | ? | 73 | 96 | 241*[may fluoresce violet]
CCC(c1nnnn1C(C)(C)C)N(Cc1ccco1)Cc1cc2cccc(C)c2[nH]c1=O (stereo unspecified) | 54 | ? | ? | 98 | 350*[may fluoresce violet]
Cc1cc(C)nc(NC(=S)NC(=O)c2ccccc2F)n1 | 94 | 90 | 101 | 111 | 95
N=c1c(C(=O)NC2CCCC2)cc2c(=O)n3ccccc3nc2n1CCCN1CCOCC1 | 51 | ? | ? | 74 | 184*[may fluoresce violet]
CS(=O)(=O)N1CCc2cc(C(=O)Nc3ccc(COCC(F)(F)F)cc3)ccc21 | 112 | 155* | 103 | 116 | 159
CC(C)N1CCc2c(sc(NC(=S)NC(=O)c3ccccc3)c2C#N)C1 | 104 | 117 | 101 | 99 | 122
CCOC(=O)c1cc2c(=O)n3cccc(C)c3nc2n(CCOC)c1=NC(C)=O | 101 | 99 | 113 | 113 | 99
COc1ccc(Cl)cc1NS(=O)(=O)c1ccc(OC)c(OC)c1 | 19*[may fluoresce violet] | ? | ? | 101 | 209*[may fluoresce violet]
CCN(CC)CCCN(Cc1cc2cc(OC)c(OC)cc2[nH]c1=O)C(=O)Nc1ccccc1 | 100 | 104 | 99 | 109 | 104
COc1ccc([C@@H]2CC=C(C(=O)O)CN2S(=O)(=O)c2ccc(Cl)cc2)cc1 | 96 | 110 | 85 | 131 | 83
Cc1ccc(C)c(N2CCN(C(=O)c3ccc(Cn4c(=O)[nH]c5ccccc5c4=O)cc3)CC2)c1 | 53 | ? | ? | 86 | 489*[may fluoresce violet]
CCOc1ccc2nc(Cl)c(/C=C/C(=O)c3ccco3)cc2c1 | 37*[may fluoresce violet] | ? | / | 100 | 507*[may fluoresce violet]
O=C(O)c1ccc(SCc2cnc(Cl)s2)cc1 | 111 | 82 | 123 | 179* | 140
CCOC(=O)C1=C(COC(=O)C2CC(=O)N(c3ccccc3F)C2)NC(=O)NC1C (stereo unspecified) | 98 | 105 | 105 | 107 | 104
CSc1nc(O)c(C(c2ccccc2Cl)c2c(O)nc(SC)[nH]c2=O)c(=O)[nH]1 | 103 | / | / | / | 106
CCCCOc1ccc(N(CC(=O)NC2CCCCC2)C(=O)c2snc(C(N)=O)c2N)cc1 | 105 | 102 | 105 | 99 | 109
Cc1ccc(S(=O)(=O)CCC(=O)Nc2nnc(-c3ccccc3S(C)(=O)=O)o2)cc1 | 101 | 106 | 108 | 101 | 107
CCOC(=O)c1c(-c2ccccc2)oc2ccc(O)c(CN(C)C)c12 | 98 | 103 | 97 | 93 | 98
CCC12OC(=N)C(C#N)(C1C)C(C#N)(C#N)C(c1ccccc1)O2 (stereo unspecified) | 74 | ? | 15 | 95 | 204*[may fluoresce violet]
COc1ccccc1N1CCN(C(=O)c2c(-c3ccccc3Cl)noc2C)CC1 | 95 | 111 | 100 | 97 | 95
SMILES | RPL19A TOR yeast | CIT2-GFP yeast | AGP1-GFP MLPCN | LAP4-GFP MLPCN | MEP2-GFP yeast
CCC(C)c1ccc(S(=O)(=O)N2CCN(C(C)C(=O)NC3CCCC3)CC2)cc1 (stereo unspecified) | 107 | 105 | 120 | 115 | 111
CCCNc1nc2nc3ccccn3c(=O)c2cc1C(=O)NCCN1CCOCC1 | ? | ? | ? | 97 | 220*[may fluoresce red and violet]
N=c1c(C(=O)NCc2ccc(F)cc2)cc2c(=O)n3ccccc3nc2n1CC1CCCO1 (stereo unspecified) | 77 | ? | / | 103 | 256*[may fluoresce violet]
Cc1ccc(Cl)cc1N1CCN(C(=O)CSc2ccsc2[N+](=O)[O-])CC1 | 98 | 98 | 97 | 117 | 184*
COc1ccc(-c2cc3nc4n(c(=O)c3s2)CCCCC4)cc1 | 95 | 84 | 93 | 121 | 94
COc1cc2c(cc1NC(=O)Nc1ccc(F)cc1)oc1ccccc12 | 103 | 101 | 99 | 94 | 94
O=C1c2ccccc2-c2onc3ccc(Oc4ccccc4)c1c23 | 83 | 125 | 90 | 234* | 166
O=C(NC1CC1)c1ccc(N2CCCCC2)c([N+](=O)[O-])c1 | 99 | 94 | 92 | 102 | 100
O=C(Cn1c(=O)oc2cc(S(=O)(=O)N3CCCC3)ccc21)Nc1ccccc1Br | 51 | 88 | 82 | 97 | 191*
Cc1cccc(NC(=O)CN2CCc3cc4c(cc3C2C)OCCCO4)c1 (stereo unspecified) | 95 | 96 | 101 | 112 | 89
CCN1/C(=C/C=C/C=C/C=C/c2sc3ccccc3[n+]2CC)Sc2ccccc21 | ? | 102 | 90 | 124 | 114
COC(=O)c1sc(-c2ccc(Cl)cc2)cc1NC(=O)/C=C/C(=O)O | 43*[may fluoresce violet] | ? | ? | 65 | 351*[may fluoresce violet]
COC(=O)c1sc(-c2ccc(C(C)(C)C)cc2)cc1NC(=O)CCC(=O)O | 40* | 86 | 20 | 69 | 118
CCN(CC)C(=O)c1sc(NC(=O)c2cccs2)c(C#N)c1C | 101 | 103 | 100 | 106 | 105
Cn1c(N2CCCC2)nc2c1c(=O)n(Cc1ccc(Cl)cc1)c(=O)n2C | 99 | 72 | 100 | 162* | 99
O=C(NC1CC1)C1CCN(C2CCN(C(=O)/C=C/c3ccc(F)cc3)CC2)CC1 | 96 | / | 105 | 107 | 103
O=C(Cc1nnc(NC(=O)Nc2ccccc2F)s1)NCc1ccccc1 | 99 | 101 | 109 | 103 | 98
O=C(/C=C(\O)c1ccccc1)C(=O)NNC(=O)c1ccccc1[N+](=O)[O-] | 63 | ? | 12 | 96 | 202*[may fluoresce violet]
Cc1noc(C)c1COc1cccc(C(=O)OC(C)C#N)c1 (stereo unspecified) | 20*[may fluoresce violet] | ? | 35 | 99 | 307*[may fluoresce violet]
CC1CC(=O)Nc2ccccc2N1S(=O)(=O)c1ccc(C(F)(F)F)cc1 (stereo unspecified) | 95 | 162*[may fluoresce green] | 115 | 108 | 111
Cc1cccc(N2C(=O)CC(Sc3ncn[nH]3)C2=O)c1 (stereo unspecified) | 93 | 78 | 93 | 140 | 90
COc1cccc(CC(=O)Nc2ncc(C)s2)c1 | 45*[may fluoresce violet] | ? | ? | 66 | 190*[may fluoresce violet]
